Assay results from PubChem BioAssay.

assay: binders of probe aFSTL3 on microarray, primary screen, stem cell growth factor project, biochemical, small-molecule microarray, fluorescence 635/667 (AID 1064); conditions: higher = more signal;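 note: measures binding of the biotinylated anti-FSTL3 antibody to printed compounds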

SMILES	composite z-score
O=C1[C@H]2C=C(I)[C@H](C[C@@H]2OCCCCCCO)[C@@]12CO2	-0.123
CCCC#C[Si](O[C@H](CC)c1cn(Cc2ccccc2)nn1)(C(C)C)C(C)C	-0.0658
C=CCN1C(=O)[C@@]2(O[C@@H](CCn3cc([C@H](O)c4ccccc4)nn3)[C@H]([Si](C)(C)c3ccc(OC)cc3)[C@H]2C)c2cc(N3C(=O)c4cccc5cccc3c45)ccc21	0.241
O=C1N(Cc2ccccc2)c2ccccc2C[C@@]12COC(c1ccc(OCCCO)cc1)=N2	0.689
CC1CC/C=C\[C@H]2OC34C=CCN(c5ccc6ccccc6c5)C(=O)[C@H]3N(C(C)CO)C(=O)[C@@H]4C2C(=O)O1 (stereo partly drawn)	0.018
COc1ccc(C(=O)Nc2cccc(CN3C(=O)[C@]4(O[C@H](CC(=O)N5Cc6ccccc6C[C@H]5CO)[C@@H]([Si](C)(C)c5ccc(OC)cc5)[C@@H]4C)c4ccccc43)c2)cc1	-0.24
COC(=O)c1cccc([C@H]2OC(=CC(=O)OC(C)C)C[C@@H](c3cccc(C(=O)OC)c3)O2)c1	-0.3
COC(=O)[C@@]1(Cc2ccc(F)cc2)[C@H]2c3cc(C(=O)N4CCCC4)n(Cc4cc(F)cc5c4OCOC5)c3C[C@H]2CN1C(=O)c1ccccc1	0.653
C=C(CCCC)/C(=C/C[C@@H](OC(C)=O)c1ccc(CO)o1)c1cnc2ccccc2c1	-0.593
CC(C)N1C(=O)C[C@@](C(=O)NCCN2CCOCC2)(c2ccc([N+](=O)[O-])cc2)[C@H]1c1ccc(CO)cc1	0.489
C=C(CCCC)/C(=C/C[C@H](OC(=O)c1ccncc1)c1ccccc1OCCO)c1cc(C(=O)OC)ccc1OC	-0.17
O=C1C[C@@](C(=O)NCc2ccccc2)(c2ccc([N+](=O)[O-])cc2)[C@@H](c2ccc(CO)cc2)N1C1CCCCC1	-0.709
CC(C)=C1C(=O)C(c2ccccc2)=C2CN3C(=O)N(CCc4ccccc4)C(=O)[C@]3(C)[C@H]21	0.532
COCCOC(=O)N1C(=O)[C@@]2(c3cc(C#CCC(C(=O)OC)C(=O)OC)ccc31)[C@H](C(=O)Nc1nc3ccccc3s1)[C@H]1C(=O)O[C@H](c3ccccc3)[C@H](c3ccccc3)N1[C@@H]2c1ccc(OCCO)cc1	0.357
COc1ccc(C(O)C2C=CC3C(=O)N(c4ccccc4)C(=O)C3N2Nc2ccc([N+](=O)[O-])cc2)c2ccccc12 (stereo not drawn)	0.138
C[N+](C)(C)CCCC[C@@H]1NC(=O)[C@@H]2C[C@H](C(=O)NCc3ccc(F)cc3)[C@H](c3ccc(O)cc3)N2C1=O	0.315
CC(C)OC(=O)CC(=O)CC(O)c1cccc([N+](=O)[O-])c1 (stereo not drawn)	0.62
O=C(NCC(O)CO)[C@@]1(CCS(=O)(=O)c2ccccc2)N=C(c2ccc(OCCCO)cc2)O[C@H]1c1ccccc1 (stereo partly drawn)	0.715
Cc1ccc(C(C)CC(O)C2C=CC3C(=O)N(C)C(=O)C3N2Nc2ccccc2)o1 (stereo not drawn)	-0.138
CCOC(=O)C[C@H]1[C@H](OC(=O)c2ccccc2-c2ccccc2)[C@@H](NC(=O)c2ccc3ccccc3c2)c2cc(OCCCO)ccc2N1C(=O)Cc1ccc(OC)cc1	0.225
Cc1ccc(S[C@]2(C(=O)NC(C)C)CC(=O)N(C3CCCCC3)[C@@H]2c2ccc(CO)cc2I)cc1	-0.183
N#Cc1ccc(NN2C(C(O)C3CC=CCC3)C=CC3C(=O)N(c4ccccc4)C(=O)C32)cc1 (stereo not drawn)	0.076
Cc1ccc(F)cc1S(=O)(=O)N[C@H]1CCN(Cc2ccc(OC(C)C)cc2)C1	-0.347
C=CCOC(=O)[C@H]1[C@@H]2C(=O)O[C@@H](c3ccccc3)[C@@H](c3ccccc3)N2[C@@H](c2ccc(OCCOC(=O)[C@@H]3C[C@@H]4C(=O)N[C@@H](CCCC[N+](C)(C)C)C(=O)N4[C@@H]3c3ccc(O)cc3)cc2)[C@]12C(=O)Nc1ccc(I)cc12	-0.291
CCOC(=O)C1=C[C@@H](C(C)(C)C)N(S(=O)(=O)c2ccc(C)cc2)[C@H]1c1ccc(C#N)cc1	0.116
CCOC(=O)C[C@H]1[C@H](OC(=O)Cc2ccc3c(c2)OCO3)[C@@H](NC(=O)c2ccc3ccccc3n2)c2cc(OCCCO)ccc2N1C(=O)Cc1ccc(OC)cc1	-0.238
COC(=O)[C@@]1(Cc2ccccc2)[C@H]2c3cc(C(=O)N(C)C)n(Cc4ccc(C(F)(F)F)nc4)c3C[C@H]2CN1C(=O)c1ccccc1	0.261

assay: binders from COS7 lysate, DM2A8 probe, primary screen, torsin A project, cell lysate, small-molecule microarray, fluorescence 635/667 (AID 1065); conditions: higher = more signal, COS7 lysate expressing mutant human TOR1A

SMILES	composite z-score
C=CCC(OC(C)=O)[C@@H]1[C@@H](N(Cc2cc3ccccc3o2)C(=O)Cc2ccc(OC)cc2)c2cc(OCCCO)ccc2N1C(=O)c1ccc2ccccc2n1 (stereo partly drawn)	-0.24
C=C(COC)/C(=C/C[C@@H](OC(C)=O)c1ccccc1OCCO)c1cnc2ccccc2c1	1.58
Cc1ccc(S[C@]2(C(=O)NCC(F)(F)F)CC(=O)N(Cc3ccccc3C(F)(F)F)[C@@H]2c2ccc(CO)cc2)cc1	-0.0728
C=CCC(OC(C)=O)[C@@H]1[C@@H](N(Cc2cccc3ccccc23)C(=O)Cc2ccc(OC)cc2)c2cc(OCCCO)ccc2N1C(=O)c1ccc2ccccc2c1 (stereo partly drawn)	0.737
COc1ccc([Si](C)(C)[C@@H]2[C@@H](CC(=O)N(CCO)Cc3ccccc3)O[C@]3(C(=O)N(Cc4ccc(N5C(=O)c6cccc7cccc5c67)cc4)c4ccccc43)[C@H]2C)cc1	0.407
COC(=O)[C@@]1(Cc2ccc(OC)cc2)[C@H]2c3cc(C(=O)N(C)C)[nH]c3C[C@H]2CN1C(=O)c1ccccc1	-0.884
CCOc1cc(C(O)C2C=CC3C(=O)N(c4ccccc4)C(=O)C3N2Nc2ccccc2F)ccc1O (stereo not drawn)	0.112
O=C1O[C@@H](c2ccccc2)[C@@H](c2ccccc2)N2[C@@H](c3ccc(OCCO)cc3)[C@]3(C(=O)Nc4ccc(C#CC5(O)CCCCCC5)cc43)[C@@H](C(=O)O)[C@H]12	0.733
COc1ccc(C(=O)Nc2ccc(CN3C(=O)[C@@]4(O[C@@H](CCn5cc(CCO)nn5)[C@H]([Si](C)(C)c5ccc(OC)cc5)[C@H]4C)c4ccccc43)cc2)cc1	0.269
O=C1[C@H]2C=C(I)[C@H](C[C@@H]2OCCCCCCO)[C@@]12CO2	0.249
CCCC#C[Si](O[C@H](CC)c1cn(Cc2ccccc2)nn1)(C(C)C)C(C)C	0.0418
C=CCN1C(=O)[C@@]2(O[C@@H](CCn3cc([C@H](O)c4ccccc4)nn3)[C@H]([Si](C)(C)c3ccc(OC)cc3)[C@H]2C)c2cc(N3C(=O)c4cccc5cccc3c45)ccc21	-0.477
O=C1N(Cc2ccccc2)c2ccccc2C[C@@]12COC(c1ccc(OCCCO)cc1)=N2	0.445
CC1CC/C=C\[C@H]2OC34C=CCN(c5ccc6ccccc6c5)C(=O)[C@H]3N(C(C)CO)C(=O)[C@@H]4C2C(=O)O1 (stereo partly drawn)	-1.51
COc1ccc(C(=O)Nc2cccc(CN3C(=O)[C@]4(O[C@H](CC(=O)N5Cc6ccccc6C[C@H]5CO)[C@@H]([Si](C)(C)c5ccc(OC)cc5)[C@@H]4C)c4ccccc43)c2)cc1	0.822
COC(=O)c1cccc([C@H]2OC(=CC(=O)OC(C)C)C[C@@H](c3cccc(C(=O)OC)c3)O2)c1	2.67
COC(=O)[C@@]1(Cc2ccc(F)cc2)[C@H]2c3cc(C(=O)N4CCCC4)n(Cc4cc(F)cc5c4OCOC5)c3C[C@H]2CN1C(=O)c1ccccc1	-0.622
C=C(CCCC)/C(=C/C[C@@H](OC(C)=O)c1ccc(CO)o1)c1cnc2ccccc2c1	0.361

SMILES	composite z-score
CC(C)N1C(=O)C[C@@](C(=O)NCCN2CCOCC2)(c2ccc([N+](=O)[O-])cc2)[C@H]1c1ccc(CO)cc1	-0.32
C=C(CCCC)/C(=C/C[C@H](OC(=O)c1ccncc1)c1ccccc1OCCO)c1cc(C(=O)OC)ccc1OC	0.963
O=C1C[C@@](C(=O)NCc2ccccc2)(c2ccc([N+](=O)[O-])cc2)[C@@H](c2ccc(CO)cc2)N1C1CCCCC1	0.858
CC(C)=C1C(=O)C(c2ccccc2)=C2CN3C(=O)N(CCc4ccccc4)C(=O)[C@]3(C)[C@H]21	-0.0272
COCCOC(=O)N1C(=O)[C@@]2(c3cc(C#CCC(C(=O)OC)C(=O)OC)ccc31)[C@H](C(=O)Nc1nc3ccccc3s1)[C@H]1C(=O)O[C@H](c3ccccc3)[C@H](c3ccccc3)N1[C@@H]2c1ccc(OCCO)cc1	0.773
COc1ccc(C(O)C2C=CC3C(=O)N(c4ccccc4)C(=O)C3N2Nc2ccc([N+](=O)[O-])cc2)c2ccccc12 (stereo not drawn)	0.263
C[N+](C)(C)CCCC[C@@H]1NC(=O)[C@@H]2C[C@H](C(=O)NCc3ccc(F)cc3)[C@H](c3ccc(O)cc3)N2C1=O	-0.4
CC(C)OC(=O)CC(=O)CC(O)c1cccc([N+](=O)[O-])c1 (stereo not drawn)	1.22
O=C(NCC(O)CO)[C@@]1(CCS(=O)(=O)c2ccccc2)N=C(c2ccc(OCCCO)cc2)O[C@H]1c1ccccc1 (stereo partly drawn)	0.965
Cc1ccc(C(C)CC(O)C2C=CC3C(=O)N(C)C(=O)C3N2Nc2ccccc2)o1 (stereo not drawn)	0.0897
CCOC(=O)C[C@H]1[C@H](OC(=O)c2ccccc2-c2ccccc2)[C@@H](NC(=O)c2ccc3ccccc3c2)c2cc(OCCCO)ccc2N1C(=O)Cc1ccc(OC)cc1	0.0793
Cc1ccc(S[C@]2(C(=O)NC(C)C)CC(=O)N(C3CCCCC3)[C@@H]2c2ccc(CO)cc2I)cc1	2.15
N#Cc1ccc(NN2C(C(O)C3CC=CCC3)C=CC3C(=O)N(c4ccccc4)C(=O)C32)cc1 (stereo not drawn)	-0.902
Cc1ccc(F)cc1S(=O)(=O)N[C@H]1CCN(Cc2ccc(OC(C)C)cc2)C1	0.325
C=CCOC(=O)[C@H]1[C@@H]2C(=O)O[C@@H](c3ccccc3)[C@@H](c3ccccc3)N2[C@@H](c2ccc(OCCOC(=O)[C@@H]3C[C@@H]4C(=O)N[C@@H](CCCC[N+](C)(C)C)C(=O)N4[C@@H]3c3ccc(O)cc3)cc2)[C@]12C(=O)Nc1ccc(I)cc12	0.857
CCOC(=O)C1=C[C@@H](C(C)(C)C)N(S(=O)(=O)c2ccc(C)cc2)[C@H]1c1ccc(C#N)cc1	0.255
CCOC(=O)C[C@H]1[C@H](OC(=O)Cc2ccc3c(c2)OCO3)[C@@H](NC(=O)c2ccc3ccccc3n2)c2cc(OCCCO)ccc2N1C(=O)Cc1ccc(OC)cc1	0.38
COC(=O)[C@@]1(Cc2ccccc2)[C@H]2c3cc(C(=O)N(C)C)n(Cc4ccc(C(F)(F)F)nc4)c3C[C@H]2CN1C(=O)c1ccccc1	0.0724
